Experimental data from PubChem BioAssay (NCI).
The panel holds about 79,000 compounds, 15% with a hit somewhere; the sample as a whole holds those more often. Unmarked numbers belong to inactive results. Active and inactive are the calls of the source. Cut-off read from the data, not from the text of the source: active = growth inhibition above about 70%; inactive = the rest.

Columns and labels:
[1] = NCI Yeast Anticancer Drug Screen. Data for the rad50 strain (AID 155);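 note: 0% = growth of vehicle-only cultures of the same strain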; conditions: S. cerevisiae rad50 strain growth inhibition, active compounds read high
Summary of the method: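 Cells are treated with compound, grown, and their growth is then scored against vehicle-only cultures of the same repair-deficient yeast strain.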

[2] = NCI Yeast Anticancer Drug Screen. Data for the mec2-1 strain (AID 157); conditions: S. cerevisiae mec2-1 strain, active compounds read high
Summary of the method: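 Yeast mec2-1 mutant treated with compound. Readout: growth inhibition vs vehicle controls.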

[3] = NCI Yeast Anticancer Drug Screen. Data for the sgs1 mgt1 strain (AID 161);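 note: 0% = growth of cultures given vehicle only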; conditions: S. cerevisiae sgs1 mgt1 strain, active compounds read high
Summary of the method: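 Mutant yeast exposed to compound; growth scored against vehicle-only wells.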

[4] = NCI Yeast Anticancer Drug Screen. Data for the cln2 rad14 strain (AID 165);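 note: 0% = growth equal to vehicle treated cultures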; conditions: S. cerevisiae cln2 rad14 strain, active compounds read high
Summary of the method: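 cln2 rad14 yeast strain; compound exposure; growth inhibition read vs vehicle controls.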

[5] = NCI Yeast Anticancer Drug Screen. Data for the bub3 strain (AID 167); conditions: S. cerevisiae bub3 mutant strain, active compounds read high
Summary of the method: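 Part of a panel of yeast mutants defective in DNA damage repair or cell cycle regulation. Each strain is grown with compound, and inhibition is calculated relative to solvent-treated cultures.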

[6] = NCI Yeast Anticancer Drug Screen. Data for the mlh1 rad18 strain (AID 175); conditions: S. cerevisiae mlh1 rad18 strain growth inhibition, active compounds read high
Summary of the method: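 Yeast w/ defined DNA-repair lesions; compound exposure; growth vs vehicle controls → % inhibition.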

[7] = at 5.0 µM (retest, dose inferred, filed as 0.5)
[8] = at 50.0 µM (retest, dose inferred, filed as 5.0)

In the case of `S=C(Nc1ccccc1)NC1CCCCCCCCC1`, the growth inhibition [1, 7] is reported as -2%, the growth inhibition [1, 8] is reported as 29% and the growth inhibition ([1]; at 50.0 µM) is reported as 77% (active). It also gave a growth inhibition [2, 7] of -8%, a growth inhibition [2, 8] of 42% and a growth inhibition ([2]; at 50.0 µM) of 54.9%. The growth inhibition [3, 7] was 5%, the growth inhibition [3, 8] was 53% and the growth inhibition ([3]; at 50.0 µM) was 90.6% (active). For the same compound, the growth inhibition [4, 7] was -59%, the growth inhibition [4, 8] was 71% (active) and the growth inhibition ([4]; at 50.0 µM) was 60.7%. It also gave a growth inhibition [5, 7] of -5%, a growth inhibition [5, 8] of 27% and a growth inhibition ([5]; at 50.0 µM) of 30.8%. For the same compound, the growth inhibition [6, 7] was 0%, the growth inhibition [6, 8] was 44% and the growth inhibition ([6]; at 50.0 µM) was 88.7% (active).
In the case of `O=[N+]([O-])c1ccc(C2=C[P+](c3ccccc3)(c3ccccc3)C=C(c3ccccc3)O2)cc1`, the growth inhibition [1, 7] is reported as 29%, the growth inhibition [1, 8] is reported as 97% (active) and the growth inhibition ([1]; at 50.0 µM) is reported as 91% (active). For the same compound, the growth inhibition [2, 7] was 21%, the growth inhibition [2, 8] was 98% (active) and the growth inhibition ([2]; at 50.0 µM) was 90.4% (active). The growth inhibition [3, 7] was 18%, the growth inhibition [3, 8] was 99% (active) and the growth inhibition ([3]; at 50.0 µM) was 85.2% (active). The growth inhibition [4, 7] was 30%, the growth inhibition [4, 8] was 98% (active) and the growth inhibition ([4]; at 50.0 µM) was 86.4% (active). For the same compound, the growth inhibition [5, 7] was 45%, the growth inhibition [5, 8] was 98% (active) and the growth inhibition ([5]; at 50.0 µM) was 92.2% (active). For the same compound, the growth inhibition [6, 7] was 22%, the growth inhibition [6, 8] was 97% (active) and the growth inhibition ([6]; at 50.0 µM) was 92.2% (active).
Work on `COC(=O)C1(Cc2ccccc2C)Cc2ccc(C)cc2C1=O` (configuration not stated) yielded a growth inhibition [1, 7] of -1%, a growth inhibition [1, 8] of 22% and a growth inhibition ([1]; at 50.0 µM) of 49.3%. The growth inhibition [2, 7] was -2%, the growth inhibition [2, 8] was 28% and the growth inhibition ([2]; at 50.0 µM) was 25.9%. The growth inhibition [3, 7] was 13%, the growth inhibition [3, 8] was 47% and the growth inhibition ([3]; at 50.0 µM) was 64.9%. It also gave a growth inhibition [4, 7] of -3%, a growth inhibition [4, 8] of 4% and a growth inhibition ([4]; at 50.0 µM) of 31.8%. For the same compound, the growth inhibition [5, 7] was 9%, the growth inhibition [5, 8] was 71% (active) and the growth inhibition ([5]; at 50.0 µM) was 64.3%. For the same compound, the growth inhibition [6, 7] was -2%, the growth inhibition [6, 8] was 30% and the growth inhibition ([6]; at 50.0 µM) was 65.9%.
In the case of `O=C(C(/C=N\C(=S)Nc1ccccc1Cl)=C(/O)c1ccccc1)c1ccccc1`, the growth inhibition [1, 7] is reported as 86% (active), the growth inhibition [1, 8] is reported as 99% (active) and the growth inhibition ([1]; at 50.0 µM) is reported as 99.4% (active). For the same compound, the growth inhibition [2, 7] was 81% (active), the growth inhibition [2, 8] was 100% (active) and the growth inhibition ([2]; at 50.0 µM) was 99% (active). The growth inhibition [3, 7] was 55%, the growth inhibition [3, 8] was 99% (active) and the growth inhibition ([3]; at 50.0 µM) was 99.3% (active). The growth inhibition [4, 7] was 95% (active), the growth inhibition [4, 8] was 99% (active) and the growth inhibition ([4]; at 50.0 µM) was 98.4% (active). For the same compound, the growth inhibition [5, 7] was 99% (active), the growth inhibition [5, 8] was 99% (active) and the growth inhibition ([5]; at 50.0 µM) was 99.3% (active). The growth inhibition [6, 7] was 90% (active), the growth inhibition [6, 8] was 99% (active) and the growth inhibition ([6]; at 50.0 µM) was 99.1% (active).
With `C=C(c1ccccc1)[P+](c1ccccc1)(c1ccccc1)c1ccccc1` the growth inhibition [1, 7] was 97% (active), the growth inhibition [1, 8] was 99% (active) and the growth inhibition ([1]; at 50.0 µM) was 99.2% (active). For the same compound, the growth inhibition [2, 7] was 99% (active), the growth inhibition [2, 8] was 100% (active) and the growth inhibition ([2]; at 50.0 µM) was 99.6% (active). For the same compound, the growth inhibition [3, 7] was 99% (active), the growth inhibition [3, 8] was 99% (active) and the growth inhibition ([3]; at 50.0 µM) was 99.5% (active). For the same compound, the growth inhibition [5, 7] was 92% (active), the growth inhibition [5, 8] was 99% (active) and the growth inhibition ([5]; at 50.0 µM) was 99% (active). For the same compound, the growth inhibition [6, 7] was 98% (active), the growth inhibition [6, 8] was 99% (active) and the growth inhibition ([6]; at 50.0 µM) was 99.5% (active).
Work on `Cc1cccc(N2C(=O)c3ccccc3C2(c2ccccc2)N2CCCCC2)c1` (configuration not stated) yielded a growth inhibition [1, 7] of -1%, a growth inhibition [1, 8] of -5% and a growth inhibition ([1]; at 50.0 µM) of 65%. The growth inhibition [2, 7] was 0%, the growth inhibition [2, 8] was -1% and the growth inhibition ([2]; at 50.0 µM) was 28%. For the same compound, the growth inhibition [4, 7] was 2%, the growth inhibition [4, 8] was -2% and the growth inhibition ([4]; at 50.0 µM) was 75.3% (active). For the same compound, the growth inhibition [5, 7] was -2%, the growth inhibition [5, 8] was -6% and the growth inhibition ([5]; at 50.0 µM) was 50.3%. It also gave a growth inhibition [6, 7] of -2%, a growth inhibition [6, 8] of -9% and a growth inhibition ([6]; at 50.0 µM) of 58.5%.
In the case of `CCc1ccc(N(C(C)=O)C2=C(Cl)C(=O)c3ccccc3C2=O)cc1`, the growth inhibition [1, 7] is reported as 99% (active), the growth inhibition [1, 8] is reported as 99% (active) and the growth inhibition ([1]; at 50.0 µM) is reported as 98.4% (active). For the same compound, the growth inhibition [2, 7] was 100% (active), the growth inhibition [2, 8] was 99% (active) and the growth inhibition ([2]; at 50.0 µM) was 91% (active). For the same compound, the growth inhibition [3, 7] was 100% (active), the growth inhibition [3, 8] was 100% (active) and the growth inhibition ([3]; at 50.0 µM) was 99.2% (active). For the same compound, the growth inhibition [4, 7] was 99% (active), the growth inhibition [4, 8] was 99% (active) and the growth inhibition ([4]; at 50.0 µM) was 77% (active). The growth inhibition [6, 7] was 100% (active), the growth inhibition [6, 8] was 99% (active) and the growth inhibition ([6]; at 50.0 µM) was 98.7% (active).
`N#[N+]c1c([O-])ccc2nc3ccccc3nc12` gave a growth inhibition [1, 7] of -101%, a growth inhibition [1, 8] of 12% and a growth inhibition ([1]; at 50.0 µM) of 68.4%. It also gave a growth inhibition [2, 7] of -43%, a growth inhibition [2, 8] of -45% and a growth inhibition ([2]; at 50.0 µM) of 40.7%. The growth inhibition [3, 7] was -56%, the growth inhibition [3, 8] was -30% and the growth inhibition ([3]; at 50.0 µM) was 10.2%. The growth inhibition [5, 7] was -59%, the growth inhibition [5, 8] was -69% and the growth inhibition ([5]; at 50.0 µM) was -14.9%. For the same compound, the growth inhibition [6, 7] was -114%, the growth inhibition [6, 8] was -56% and the growth inhibition ([6]; at 50.0 µM) was 66.9%.
In the case of `NCc1ccc(O)c(O)c1O`, the growth inhibition [1, 7] is reported as -2%, the growth inhibition [1, 8] is reported as 78% (active) and the growth inhibition ([1]; at 50.0 µM) is reported as 14.9%. The growth inhibition [2, 7] was 8%, the growth inhibition [2, 8] was 80% (active) and the growth inhibition ([2]; at 50.0 µM) was 14.4%. The growth inhibition [3, 7] was 8%, the growth inhibition [3, 8] was 61% and the growth inhibition ([3]; at 50.0 µM) was 38.2%. It also gave a growth inhibition [4, 7] of -16%, a growth inhibition [4, 8] of 52% and a growth inhibition ([4]; at 50.0 µM) of -2.75%. The growth inhibition [6, 7] was -22%, the growth inhibition [6, 8] was 83% (active) and the growth inhibition ([6]; at 50.0 µM) was 16.3%.
For `O=NNc1ncccc1OCc1ccccc1`, the growth inhibition [1, 7] was 9%, the growth inhibition [1, 8] was 6% and the growth inhibition ([1]; at 50.0 µM) was 56.9%. It also gave a growth inhibition [2, 7] of 6%, a growth inhibition [2, 8] of 6% and a growth inhibition ([2]; at 50.0 µM) of 25.6%. The growth inhibition [3, 7] was 9%, the growth inhibition [3, 8] was 14% and the growth inhibition ([3]; at 50.0 µM) was 0.75%. The growth inhibition [5, 7] was 10%, the growth inhibition [5, 8] was 13% and the growth inhibition ([5]; at 50.0 µM) was -2.9%. It also gave a growth inhibition [6, 7] of 9%, a growth inhibition [6, 8] of 15% and a growth inhibition ([6]; at 50.0 µM) of 17.8%.
With `CC(=O)C1CCCCC1/C=C/[N+](=O)[O-]` (configuration not stated) the growth inhibition [1, 7] was 23%, the growth inhibition [1, 8] was 93% (active) and the growth inhibition ([1]; at 50.0 µM) was 99.5% (active). The growth inhibition [2, 7] was 16%, the growth inhibition [2, 8] was 74% (active) and the growth inhibition ([2]; at 50.0 µM) was 99.7% (active). The growth inhibition [3, 7] was 25%, the growth inhibition [3, 8] was 93% (active) and the growth inhibition ([3]; at 50.0 µM) was 99.1% (active). For the same compound, the growth inhibition [4, 7] was 6%, the growth inhibition [4, 8] was 27% and the growth inhibition ([4]; at 50.0 µM) was 99% (active). The growth inhibition [6, 7] was 42%, the growth inhibition [6, 8] was 97% (active) and the growth inhibition ([6]; at 50.0 µM) was 99.2% (active).
